Source: PubChem BioAssay
A number with no mark means an inactive call. The list shows a part of the results. Calls of active or inactive are those of the source.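 The calls were made as follows, unless noted: active = mean inhibition across replicates above the hit cutoff set by the earlier primary screen (cut at about 15% in these data); inactive = the rest.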

Tests used:
[1] = molecular target: Photoreceptor-specific nuclear receptor (Homo sapiens) (UniProt Q9Y5X4); experiment: retest of NR2E3-NCOR disrupting agonists – cell-based, luminescence, CHO-S two-hybrid, confirmation (AID 624378;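 active = average inhibition above a cutoff equal to the mean inhibition of all tested compounds plus one SD, cut at about 70% in these data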;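 also: 0% = DMSO in NR2E3 cells and 100% = DMSO in cells lacking NR2E3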); settings: CHO-S mammalian two-hybrid NR2E3-NCOR, luciferase luminescence; at 3.98 µM; hits give high values
Photoreceptor-specific nuclear receptor (Homo sapiens), sequence (Q9Y5X4 whole entry, looked up): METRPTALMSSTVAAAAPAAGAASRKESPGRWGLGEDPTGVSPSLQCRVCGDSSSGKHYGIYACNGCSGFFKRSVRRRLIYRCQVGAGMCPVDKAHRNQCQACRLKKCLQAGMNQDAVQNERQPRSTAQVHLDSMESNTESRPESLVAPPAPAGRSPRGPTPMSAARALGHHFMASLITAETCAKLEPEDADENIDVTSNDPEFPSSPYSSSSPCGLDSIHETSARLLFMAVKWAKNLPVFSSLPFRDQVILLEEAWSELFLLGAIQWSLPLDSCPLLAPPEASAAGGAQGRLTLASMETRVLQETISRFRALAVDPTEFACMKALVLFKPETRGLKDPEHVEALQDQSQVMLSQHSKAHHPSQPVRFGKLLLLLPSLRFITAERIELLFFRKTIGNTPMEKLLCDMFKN

[2] = nonselective effects on VP16 transactivation – cell-based, luminescence, CHO-S, high throughput, counter-screen for NR2E3 agonist project, confirmation (AID 624379;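 active = mean inhibition above a cutoff equal to the average over all tested compounds plus one standard deviation, cut at about 70% in these data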;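 also: 0% = DMSO with VP16-transfected cells and 100% = DMSO with cells lacking VP16; higher means less reporter light so more repression of VP16 activity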); settings: CHO-S GAL4-VP16 luciferase reporter, at 3.98 µM, hits give high values
[3] = VP16-driven transactivation reporter suppression – cell-based, luminescence, HEK293, counter-screen for COUP-TFII antagonist project (AID 687007; in the data active = inhibition above about 13%); settings: HEK293 Gal4-VP16 luciferase reporter, at 8.5 µM, hits give high values
[4] = molecular target: COUP transcription factor 2 (Homo sapiens) (UniProt P24468); experiment: retest of COUP-TFII reporter suppressors – cell-based, luciferase reporter, HEK293, triplicate, confirmation (AID 687008;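 active = mean inhibition over three repeats above a set limit taken from the earlier primary screen, cut at about 38% in these data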;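 also: 100% = cells given the luciferase reporter alone without the COUP-TF2 vector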); settings: HEK293 NGFI-A luciferase reporter, luminescence; at 8.5 µM; hits give high values
COUP transcription factor 2 (Homo sapiens), sequence (P24468 whole entry, looked up): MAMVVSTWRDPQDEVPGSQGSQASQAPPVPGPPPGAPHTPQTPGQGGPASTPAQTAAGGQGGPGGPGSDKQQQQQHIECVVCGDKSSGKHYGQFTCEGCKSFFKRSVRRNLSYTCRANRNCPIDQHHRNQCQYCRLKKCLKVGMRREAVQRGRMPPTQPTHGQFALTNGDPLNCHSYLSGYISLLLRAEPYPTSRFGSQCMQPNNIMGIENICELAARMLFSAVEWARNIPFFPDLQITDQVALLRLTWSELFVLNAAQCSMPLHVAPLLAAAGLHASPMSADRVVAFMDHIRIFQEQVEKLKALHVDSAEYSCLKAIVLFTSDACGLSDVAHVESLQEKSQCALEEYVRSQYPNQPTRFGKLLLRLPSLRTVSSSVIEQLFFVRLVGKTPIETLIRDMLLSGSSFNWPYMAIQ

[5] = molecular target: (Lyso)-N-acylphosphatidylethanolamine lipase (Mus musculus) (UniProt Q8VD66); experiment: mouse ABHD4 hydrolase blockers, triplicate – biochemical, fluorescence polarization, confirmation (AID 720658;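 active = mean inhibition across replicates above the hit cutoff set in the primary screen, cut at about 30% in these data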;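 also: 0% = wild-type ABHD4 with DMSO and 100% = catalytically dead S159A mutant with DMSO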); settings: purified mABHD4, FP-Rh probe fluorescence polarization; at 8.92 µM; hits give high values
(Lyso)-N-acylphosphatidylethanolamine lipase (Mus musculus), sequence (Q8VD66 whole entry, looked up): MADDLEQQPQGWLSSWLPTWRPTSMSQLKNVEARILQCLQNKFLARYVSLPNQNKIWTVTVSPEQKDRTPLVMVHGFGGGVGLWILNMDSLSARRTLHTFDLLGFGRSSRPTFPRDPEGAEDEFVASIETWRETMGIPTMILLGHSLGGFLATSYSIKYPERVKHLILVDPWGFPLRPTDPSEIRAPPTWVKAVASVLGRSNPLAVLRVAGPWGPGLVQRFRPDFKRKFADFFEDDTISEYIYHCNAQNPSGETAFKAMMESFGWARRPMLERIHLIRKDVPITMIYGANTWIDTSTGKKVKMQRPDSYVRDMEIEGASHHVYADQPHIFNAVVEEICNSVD

[6] = molecular target: Oxysterols receptor LXR-beta (Homo sapiens) (UniProt P55055); experiment: nonspecific reporter activation via LXR – cell-based, luminescence, HEK293, H. contortus campaign, counter-screen for hcDAF-12 agonist project, confirmation (AID 743027;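 active = mean percent activation of the reporter above a cutoff set as the average over tested compounds plus their standard deviation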); settings: HEK293 Gal4-LXR tk-luc reporter, 24 h, at 6.8 µM, hits give high values, normalized: DMSO 0%, positive control 100%
Oxysterols receptor LXR-beta (Homo sapiens), sequence (P55055 whole entry, looked up, the tested form may be a part): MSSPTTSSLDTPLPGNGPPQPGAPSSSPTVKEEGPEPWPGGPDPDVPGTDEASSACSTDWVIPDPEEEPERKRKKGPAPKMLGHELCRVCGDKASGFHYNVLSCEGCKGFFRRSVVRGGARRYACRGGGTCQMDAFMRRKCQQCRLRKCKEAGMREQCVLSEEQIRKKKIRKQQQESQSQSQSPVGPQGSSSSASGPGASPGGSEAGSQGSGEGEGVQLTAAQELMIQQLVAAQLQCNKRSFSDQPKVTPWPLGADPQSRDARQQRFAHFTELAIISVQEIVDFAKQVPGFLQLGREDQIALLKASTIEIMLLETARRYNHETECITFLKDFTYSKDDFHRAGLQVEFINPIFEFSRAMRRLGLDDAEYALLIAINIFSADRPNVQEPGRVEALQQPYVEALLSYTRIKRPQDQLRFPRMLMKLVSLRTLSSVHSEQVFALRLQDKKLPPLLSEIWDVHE

[7] = test system: Nuclear hormone receptor DAF-12 (Haemonchus contortus); experiment: hcDAF-12 luciferase reporter activation, retest – cell-based, luminescence, HEK293, lit1-tk-luc, triplicate, confirmation (AID 743032;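 active = mean activation across triplicate tests above the threshold derived from the earlier primary screen, cut at about 5.5% in these data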;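 also: 0% = DMSO only wells and 100% = 3 µM Δ7-dafachronic acid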); settings: HEK293 hcDAF-12 lit1-tk-luc reporter, at 6.8 µM, hits give high values, % of Δ7-dafachronic acid response
[8] = test system: DAF-12 nuclear receptor (Heterodera glycines), GAL4-LBD fusion; experiment: hgDAF-12 GAL4 fusion reporter activation, retest – cell-based, luminescence, HEK293, GAL4-LBD fusion, confirmation (AID 743050;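 active = mean activation over triplicate wells above the hit cutoff derived from the earlier primary screen, cut at about 11% in these data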;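 also: 0% = DMSO low control and 100% = 2 mM sodium butyrate high control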); settings: HEK293 GAL4-hgDAF12 luciferase reporter, agonist mode; at 6.8 µM; hits give high values; percent of butyrate response
[9] = molecular target: Oxysterols receptor LXR-beta (Homo sapiens) (UniProt P55055); experiment: nonspecific reporter activation via LXR – cell-based, luminescence, HEK293, H. glycines campaign, counter-screen for hgDAF-12 agonist project, confirmation (AID 743051;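 active = mean activation of the triplicate above a set limit carried over from the primary screen, none filed active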); settings: HEK293 Gal4-LXR luciferase reporter, 24 h; at 6.8 µM; hits give high values
[10] = molecular target: Protein-arginine deiminase type-4 (Homo sapiens) (UniProt Q9UM07); experiment: protein arginine deiminase 4 blockade, retest – biochemical, fluorescence polarization, confirmation (AID 488796); settings: recombinant PAD4, RCA probe fluorescence polarization; at 6.36 µM; hits give high values;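 also: inhibitors block active-site labeling by the probe so polarization falls; 0% = PAD4 with probe and DMSO and 100% = probe without PAD4 enzyme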
Protein-arginine deiminase type-4 (Homo sapiens), sequence (Q9UM07 whole entry, looked up): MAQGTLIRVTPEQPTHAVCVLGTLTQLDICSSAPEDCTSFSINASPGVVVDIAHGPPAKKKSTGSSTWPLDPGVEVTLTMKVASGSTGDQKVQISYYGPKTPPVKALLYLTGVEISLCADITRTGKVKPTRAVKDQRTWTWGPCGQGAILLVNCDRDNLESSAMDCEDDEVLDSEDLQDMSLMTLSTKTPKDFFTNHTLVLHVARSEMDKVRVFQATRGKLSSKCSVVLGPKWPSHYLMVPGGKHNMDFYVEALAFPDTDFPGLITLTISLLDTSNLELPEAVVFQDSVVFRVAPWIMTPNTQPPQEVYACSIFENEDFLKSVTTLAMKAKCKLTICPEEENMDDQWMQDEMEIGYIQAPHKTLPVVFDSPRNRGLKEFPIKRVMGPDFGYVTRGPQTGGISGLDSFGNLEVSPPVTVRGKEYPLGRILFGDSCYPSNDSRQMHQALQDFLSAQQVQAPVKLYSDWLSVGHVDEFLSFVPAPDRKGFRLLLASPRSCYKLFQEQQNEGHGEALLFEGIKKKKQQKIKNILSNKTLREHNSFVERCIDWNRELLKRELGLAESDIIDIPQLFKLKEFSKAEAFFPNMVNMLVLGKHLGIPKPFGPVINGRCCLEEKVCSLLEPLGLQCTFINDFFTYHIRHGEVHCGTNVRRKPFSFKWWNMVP

[11] = molecular target: Platelet-activating factor acetylhydrolase (Homo sapiens) (UniProt Q13093); experiment: inhibition of plasma PAF acetylhydrolase – biochemical, fluorescence polarization, human, confirmation (AID 463230;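 active = mean inhibition of the triplicate above the hit cutoff set for the earlier primary screen, cut at about 25% in these data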;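 also: 0% = enzyme with DMSO and 100% = wells lacking pPAFAH enzyme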); settings: recombinant pPAFAH, FP-Rh probe fluorescence polarization; at 3.39 µM; hits give high values
Platelet-activating factor acetylhydrolase (Homo sapiens), sequence (Q13093 whole entry, looked up): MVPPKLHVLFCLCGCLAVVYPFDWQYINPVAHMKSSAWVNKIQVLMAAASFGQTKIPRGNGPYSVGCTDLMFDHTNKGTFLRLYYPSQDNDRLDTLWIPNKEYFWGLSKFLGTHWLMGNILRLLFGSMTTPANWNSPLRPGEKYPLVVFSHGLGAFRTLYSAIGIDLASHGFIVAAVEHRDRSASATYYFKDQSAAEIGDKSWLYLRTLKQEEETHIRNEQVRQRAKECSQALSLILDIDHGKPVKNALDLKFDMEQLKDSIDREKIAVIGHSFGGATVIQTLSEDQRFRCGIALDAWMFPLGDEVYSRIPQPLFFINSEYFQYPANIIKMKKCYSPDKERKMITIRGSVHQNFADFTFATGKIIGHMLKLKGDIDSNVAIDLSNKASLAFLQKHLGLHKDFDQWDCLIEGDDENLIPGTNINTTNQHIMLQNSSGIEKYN

[12] = molecular target: Serine protease HTRA1 (Homo sapiens) (UniProt Q92743); experiment: confirming inhibition of human HTRA1 – biochemical, fluorescence polarization, confirmation (AID 540248;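 active = mean inhibition over three repeats above a set limit taken from the earlier primary screen, cut at about 37% in these data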;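 also: 0% = HTRA1 with DMSO and 100% = wells lacking HTRA1; inhibitors block probe binding so polarization drops and inhibition rises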); settings: recombinant HTRA1, FP-rhodamine activity-based probe, at 5.96 µM, hits give high values
[13] = BSA probe fluorescence interference – biochemical, TAMRA-labeled BSA, counter-screen for TCR-CD3 interaction inhibitor project (AID 652035; in the data active = inhibition above about 23%;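 also: 0% = buffer low control and 100% = reference high control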); settings: TAMRA-labeled BSA probe fluorescence counterscreen; at 9.4 µM; hits give high values
[14] = test system: T-cell receptor (TCR)-CD3 interaction, human; experiment: blockers of TCR binding to CD3 – biochemical, fluorescence, TAMRA-labeled TCR probe, confirmation (AID 652036; in the data active = inhibition above about 19%); settings: TAMRA-labeled TCR probe fluorescence binding assay; at 9.4 µM; hits give high values
[15] = StAR promoter reporter inhibitors, counter-screen for LRH-1 inverse agonist project, cell-based, luminescence, high throughput (AID 651611; in the data active = inhibition above about 28%); settings: StAR promoter luciferase reporter counterscreen, at 3.6 µM, hits give high values
[16] = molecular target: Nuclear receptor subfamily 5 group A member 2 (Homo sapiens) (UniProt O00482); experiment: NR5A2 activity suppression in reporter cells – cell-based, luminescence, confirmation (AID 651613; in the data active = inhibition above about 42%;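 also: HEK293T cells co-transfected with LRH-1 and StAR promoter luciferase reporter; 0% = vehicle wells and 100% = parental cells lacking receptor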); settings: cell-based LRH-1 luciferase reporter, inverse agonism; at 3.6 µM; hits give high values
Nuclear receptor subfamily 5 group A member 2 (Homo sapiens), sequence (O00482 whole entry, looked up): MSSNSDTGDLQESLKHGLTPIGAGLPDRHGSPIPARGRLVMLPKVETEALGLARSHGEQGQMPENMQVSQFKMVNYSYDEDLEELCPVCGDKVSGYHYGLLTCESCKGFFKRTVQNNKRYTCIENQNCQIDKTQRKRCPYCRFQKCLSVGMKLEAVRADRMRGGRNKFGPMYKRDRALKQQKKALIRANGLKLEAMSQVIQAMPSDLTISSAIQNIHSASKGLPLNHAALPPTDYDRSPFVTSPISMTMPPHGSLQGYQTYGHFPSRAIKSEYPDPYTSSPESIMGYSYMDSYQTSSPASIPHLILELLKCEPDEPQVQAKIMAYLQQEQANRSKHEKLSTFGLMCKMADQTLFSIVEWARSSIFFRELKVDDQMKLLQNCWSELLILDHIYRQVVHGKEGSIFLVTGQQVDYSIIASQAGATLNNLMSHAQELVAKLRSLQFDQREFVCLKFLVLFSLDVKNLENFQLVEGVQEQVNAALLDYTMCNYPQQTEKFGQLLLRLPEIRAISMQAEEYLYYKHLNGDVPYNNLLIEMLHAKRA

[17] = molecular target: Steroidogenic factor 1 (Homo sapiens) (UniProt Q13285); experiment: inverse agonism at SF1 nuclear receptor – cell-based, luminescence, high throughput, counter-screen for LRH-1 inverse agonist project (AID 651614; in the data active = inhibition above about 44%;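 also: cells cotransfected with StAR promoter reporter and SF1 expression vector; 0% = vehicle on cells with receptor and 100% = vehicle on cells lacking receptor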); settings: cell-based SF1 luciferase reporter, at 3.6 µM, hits give high values
Steroidogenic factor 1 (Homo sapiens), sequence (Q13285 whole entry, looked up, the tested form may be a part): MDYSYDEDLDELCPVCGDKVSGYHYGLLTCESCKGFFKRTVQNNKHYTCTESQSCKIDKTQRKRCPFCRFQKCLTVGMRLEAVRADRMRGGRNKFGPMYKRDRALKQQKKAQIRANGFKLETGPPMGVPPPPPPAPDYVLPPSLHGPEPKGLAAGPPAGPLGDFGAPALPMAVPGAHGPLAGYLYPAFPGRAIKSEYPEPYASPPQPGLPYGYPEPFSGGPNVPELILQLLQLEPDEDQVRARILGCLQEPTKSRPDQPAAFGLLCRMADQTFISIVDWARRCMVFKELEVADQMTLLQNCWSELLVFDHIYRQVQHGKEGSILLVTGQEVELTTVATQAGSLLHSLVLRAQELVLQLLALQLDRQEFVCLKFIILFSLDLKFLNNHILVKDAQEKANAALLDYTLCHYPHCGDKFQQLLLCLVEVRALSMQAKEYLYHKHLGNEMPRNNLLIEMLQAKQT

[18] = compounds suppressing VP16-driven luciferase signal – cell-based, luminescence, high throughput, counter-screen for LRH-1 inverse agonist project (AID 651615; in the data active = inhibition above about 33%); settings: Gal4-VP16 luciferase reporter cells, at 3.6 µM, hits give high values

SMILES: Fc1ccc2[nH]c3c(N4CCSCC4)ncnc3c2c1
- inhibition [1]: 84.4% (active)
- inhibition [2]: 63.2%
- inhibition [3]: 4.31%
- inhibition [4]: 48% (active)

SMILES: N#C/C(=C\c1ccc(O)c(O)c1)C(=O)NCc1ccccc1
- inhibition [5]: 30.8% (active)

SMILES: N#CC1=C(N)Oc2c(sc3ccccc23)C1c1ccco1 (centres undefined)
- activation [6]: -0.13%
- activation [7]: 1.83%

SMILES: COc1ccc(N=C(C)c2sc3ccccc3c2O)cc1
- activation [8]: 18.6% (active)
- activation [9]: 0.76%

SMILES: COc1cc(SC#N)ccc1N=Cc1c(C)[nH]n(-c2ccc(C)cc2)c1=O
- inhibition [10]: 29.7% (active)

SMILES: Cc1cc(/C=N/Nc2ccc([N+](=O)[O-])cn2)c(C)n1-c1cccc(C(=O)O)c1
- inhibition [11]: 11.7%
- inhibition [12]: 30.7%
- inhibition [5]: 74.5% (active)

SMILES: CCCCNC(=O)C1(c2ccc(OC)cc2)CCOCC1
- inhibition [10]: 8.6%

SMILES: Cc1cc2c(cc1C)N(C(=O)CN1C(=O)c3ccccc3C1=O)C(C)(C)c1ssc(=S)c1-2
- inhibition [10]: 33.7% (active)

SMILES: CC(C)C(NC(=O)c1ccc(Cl)cc1)C(=O)O (centres undefined)
- inhibition [10]: -6.12%

SMILES: CCC(=O)Nc1sc(C(=O)Nc2ccccc2)c(C)c1C(=O)OC
- inhibition [11]: 4.86%
- activation [8]: 9.78%
- activation [9]: 0.28%

SMILES: CCOc1[nH]n(-c2ccc(Cl)cc2)c(=O)c1C=Nc1ccc(O)cc1
- inhibition [10]: 6.04%
- inhibition [5]: -0.05%

SMILES: CC(C)(C)NC(=O)NC(=O)COC(=O)CCC1CCCCC1
- inhibition [10]: 2.14%

SMILES: CC(=O)N(c1ccc2oc(=O)sc2c1)S(=O)(=O)c1ccc(C)cc1
- inhibition [10]: 10.9%

SMILES: CC(C)c1ccc(NC(=S)NNc2ccc(Cl)c(C(=O)O)c2)cc1
- inhibition [11]: 11.9%
- inhibition [5]: 19.4%

SMILES: Cc1ccn2cc(-c3nonc3C)cc2c1
- inhibition [10]: 6.98%

SMILES: Cn1c(Nc2cccc(Cl)c2)nc2ccccc21
- inhibition [10]: 4.71%

SMILES: CC(=O)Oc1cccc(N2C(=O)CC(Nc3ccc(N4CCOCC4)cc3)C2=O)c1 (centres undefined)
- inhibition [10]: -1.36%

SMILES: Cc1ccc(C(=O)CSc2nc3ccccc3c(=O)n2N)o1
- inhibition [10]: 1.81%

SMILES: Cc1cc(O)ccc1-c1cnc2ccccc2n1
- inhibition [10]: 29.1% (active)

SMILES: COc1cccc(NC(=O)C2c3cc(OC)c(OC)cc3C(=O)N(C)C2c2cccnc2)c1 (centres undefined)
- inhibition [10]: 8.92%

SMILES: CNC(=S)NNC(=O)c1oc2nc(-c3ccccc3)cc(-c3ccco3)c2c1N
- inhibition [10]: 2%
- inhibition [12]: 11.5%
- inhibition [13]: -11.2%
- inhibition [14]: 30.5% (active)
- inhibition [5]: 17.5%

SMILES: CCOC(=O)N1CCC(c2cc(=O)n(-c3ccccc3)[nH]2)CC1
- inhibition [10]: -0.34%

SMILES: COC(=O)c1ccc(NC(=O)CSc2nncc3ccc(OC)c(OC)c23)cc1
- inhibition [10]: 0.13%

SMILES: O=C(NCC1CCCO1)c1cc2c([nH]c3ccccc32)c(-c2ccc(F)cc2)n1 (centres undefined)
- inhibition [10]: 64.8% (active)
- inhibition [15]: 50.5% (active)
- inhibition [16]: 41.6% (active)
- inhibition [17]: 50.1% (active)
- inhibition [18]: 27.2%

SMILES: CCc1ccccc1NC(=S)Nc1cc(OC)c(NC(=O)C(C)C)cc1OC
- inhibition [10]: 1.96%
- inhibition [5]: -9.17%

SMILES: COc1cccc2c(C)c(C(=O)O)[nH]c12
- inhibition [11]: 33% (active)
- inhibition [5]: 34.5% (active)

SMILES: COc1ccc(C2NC(=S)NC3=C2CCc2ccccc23)cc1OC (centres undefined)
- inhibition [10]: 22.5% (active)

SMILES: O=C(CN1CCCCCC1)Nc1ccc(Br)cc1Br
- inhibition [10]: 3.01%

SMILES: O=C(NCCCO)c1cc2c([nH]c3ccccc32)c(-c2ccc(F)cc2)n1
- inhibition [10]: 22.4% (active)

SMILES: COc1ccccc1CNC(=O)C1CCN(c2nc3ccccc3o2)CC1
- inhibition [10]: 5.44%

SMILES: C=CCN(C(=O)Nc1ccc2oc(C)nc2c1)c1ccccc1
- inhibition [10]: -3.81%

SMILES: CN1C(=O)c2cccc3c(N)ccc(c23)C1=O
- inhibition [10]: 17.1% (active)
- inhibition [5]: 31.5% (active)
